# Measured values reported in PubChem BioAssay.
# Activity calls are given as the source filed them.
# Assays:
# [1] = binders of probe aFSTL3 on microarray, primary screen, stem cell growth factor project, biochemical, small-molecule microarray, fluorescence 635/667 (AID 1064); settings: higher = more signal;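 note: measures binding of the biotinylated anti-FSTL3 antibody to printed compounds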
# [2] = binders from COS7 lysate, DM2A8 probe, primary screen, torsin A project, cell lysate, small-molecule microarray, fluorescence 635/667 (AID 1065); settings: higher = more signal, COS7 lysate expressing mutant human TOR1A
# [3] = binders of probe aFGF2 on microarray, primary screen, stem cell growth factor project, biochemical, small-molecule microarray, fluorescence 635/667 (AID 1067); settings: higher = more signal;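 note: measures binding of biotinylated aFGF2 protein to printed compounds on slides; z-score merges feature fluorescence and signal-to-noise across triplicate slides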
# [4] = binders of probe aFGF10 on microarray, primary screen, stem cell growth factor project, biochemical, small-molecule microarray, fluorescence 635/667 (AID 1071); settings: higher = more signal;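 note: score merges 667 nm spot intensity and signal to noise from triplicate slides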
# [5] = biological target: Neurogenic locus notch homolog protein 2 (Homo sapiens) (UniProt Q04721); test: Notch2 binders on small-molecule microarrays, primary screen, biochemical, small-molecule microarray, 635 nm fluorescence, stem cell growth factors (AID 1073); settings: Notch2 binding, higher = more signal
# Sequence of Neurogenic locus notch homolog protein 2 (Homo sapiens) (Q04721 whole entry, looked up, canonical isoform): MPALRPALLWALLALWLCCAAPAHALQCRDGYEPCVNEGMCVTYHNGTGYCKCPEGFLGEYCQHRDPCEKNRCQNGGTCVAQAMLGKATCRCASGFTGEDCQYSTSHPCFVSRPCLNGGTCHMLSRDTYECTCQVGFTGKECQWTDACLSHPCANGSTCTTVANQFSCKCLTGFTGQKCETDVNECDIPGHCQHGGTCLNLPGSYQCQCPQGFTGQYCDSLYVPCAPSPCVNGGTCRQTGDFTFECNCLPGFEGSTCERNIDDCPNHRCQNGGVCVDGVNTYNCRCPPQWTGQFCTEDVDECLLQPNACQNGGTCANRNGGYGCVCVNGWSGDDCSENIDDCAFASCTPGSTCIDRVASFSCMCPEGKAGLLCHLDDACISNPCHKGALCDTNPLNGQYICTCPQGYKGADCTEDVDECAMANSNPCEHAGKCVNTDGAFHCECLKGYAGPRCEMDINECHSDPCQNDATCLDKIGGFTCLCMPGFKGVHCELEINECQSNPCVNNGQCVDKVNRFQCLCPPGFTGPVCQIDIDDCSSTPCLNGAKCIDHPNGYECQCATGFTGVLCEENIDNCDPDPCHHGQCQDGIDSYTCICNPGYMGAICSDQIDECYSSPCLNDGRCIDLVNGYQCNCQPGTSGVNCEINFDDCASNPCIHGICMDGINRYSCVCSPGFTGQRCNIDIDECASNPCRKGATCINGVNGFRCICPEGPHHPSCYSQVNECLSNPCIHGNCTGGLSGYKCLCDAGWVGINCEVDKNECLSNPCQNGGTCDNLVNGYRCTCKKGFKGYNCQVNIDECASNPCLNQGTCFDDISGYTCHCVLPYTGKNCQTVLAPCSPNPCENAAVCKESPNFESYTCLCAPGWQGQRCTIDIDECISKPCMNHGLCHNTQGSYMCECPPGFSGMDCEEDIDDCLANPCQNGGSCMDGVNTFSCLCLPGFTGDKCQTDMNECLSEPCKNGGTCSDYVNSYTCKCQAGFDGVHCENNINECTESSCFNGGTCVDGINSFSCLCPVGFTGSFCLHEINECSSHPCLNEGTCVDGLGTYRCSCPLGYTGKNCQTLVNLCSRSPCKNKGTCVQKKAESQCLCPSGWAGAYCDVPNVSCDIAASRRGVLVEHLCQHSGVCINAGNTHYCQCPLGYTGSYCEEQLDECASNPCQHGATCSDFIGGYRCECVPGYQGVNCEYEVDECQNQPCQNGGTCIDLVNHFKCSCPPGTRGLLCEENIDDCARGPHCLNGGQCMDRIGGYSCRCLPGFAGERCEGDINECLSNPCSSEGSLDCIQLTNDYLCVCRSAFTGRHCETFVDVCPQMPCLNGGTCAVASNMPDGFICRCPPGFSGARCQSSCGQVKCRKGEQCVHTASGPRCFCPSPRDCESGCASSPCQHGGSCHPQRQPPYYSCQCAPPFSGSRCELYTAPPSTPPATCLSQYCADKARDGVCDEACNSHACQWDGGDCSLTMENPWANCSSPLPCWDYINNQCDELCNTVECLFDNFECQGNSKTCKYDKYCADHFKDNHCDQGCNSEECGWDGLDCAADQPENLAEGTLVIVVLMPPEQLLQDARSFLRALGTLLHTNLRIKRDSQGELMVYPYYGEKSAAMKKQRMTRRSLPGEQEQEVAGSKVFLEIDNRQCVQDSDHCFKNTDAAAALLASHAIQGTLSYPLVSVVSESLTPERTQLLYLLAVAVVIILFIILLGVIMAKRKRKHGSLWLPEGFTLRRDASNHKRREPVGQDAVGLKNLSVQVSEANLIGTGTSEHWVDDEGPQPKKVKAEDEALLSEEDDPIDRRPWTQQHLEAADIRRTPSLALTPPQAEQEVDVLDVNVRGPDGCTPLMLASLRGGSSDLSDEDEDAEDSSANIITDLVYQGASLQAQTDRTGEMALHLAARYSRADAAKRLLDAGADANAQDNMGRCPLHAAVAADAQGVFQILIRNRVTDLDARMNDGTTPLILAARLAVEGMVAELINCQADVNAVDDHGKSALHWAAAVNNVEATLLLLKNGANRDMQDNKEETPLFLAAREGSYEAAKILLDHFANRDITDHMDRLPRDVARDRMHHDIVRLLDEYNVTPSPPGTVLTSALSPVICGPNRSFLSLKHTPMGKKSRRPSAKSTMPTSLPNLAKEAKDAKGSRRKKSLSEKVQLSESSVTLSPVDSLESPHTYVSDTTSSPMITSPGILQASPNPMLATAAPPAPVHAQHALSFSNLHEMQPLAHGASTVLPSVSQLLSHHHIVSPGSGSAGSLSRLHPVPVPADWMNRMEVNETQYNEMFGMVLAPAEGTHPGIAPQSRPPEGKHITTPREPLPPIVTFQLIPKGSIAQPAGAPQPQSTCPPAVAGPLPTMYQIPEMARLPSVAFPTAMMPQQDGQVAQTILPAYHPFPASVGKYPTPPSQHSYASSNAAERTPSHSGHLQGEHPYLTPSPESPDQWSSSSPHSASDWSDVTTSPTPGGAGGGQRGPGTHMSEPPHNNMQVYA
# [6] = biological target: Pro-neuregulin-1, membrane-bound isoform (Homo sapiens) (UniProt Q02297); test: NRG1 binders on small-molecule microarrays, primary screen, psychiatric disease protein project, biochemical, small-molecule microarray, fluorescence 635/667 (AID 1075); settings: NRG1 binding, 635 nm fluorescence, higher = more signal;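 note: score combines 667 nm spot fluorescence with signal to noise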
# Sequence of Pro-neuregulin-1, membrane-bound isoform (Homo sapiens) (Q02297 whole entry, looked up, the tested form may be a part, canonical isoform): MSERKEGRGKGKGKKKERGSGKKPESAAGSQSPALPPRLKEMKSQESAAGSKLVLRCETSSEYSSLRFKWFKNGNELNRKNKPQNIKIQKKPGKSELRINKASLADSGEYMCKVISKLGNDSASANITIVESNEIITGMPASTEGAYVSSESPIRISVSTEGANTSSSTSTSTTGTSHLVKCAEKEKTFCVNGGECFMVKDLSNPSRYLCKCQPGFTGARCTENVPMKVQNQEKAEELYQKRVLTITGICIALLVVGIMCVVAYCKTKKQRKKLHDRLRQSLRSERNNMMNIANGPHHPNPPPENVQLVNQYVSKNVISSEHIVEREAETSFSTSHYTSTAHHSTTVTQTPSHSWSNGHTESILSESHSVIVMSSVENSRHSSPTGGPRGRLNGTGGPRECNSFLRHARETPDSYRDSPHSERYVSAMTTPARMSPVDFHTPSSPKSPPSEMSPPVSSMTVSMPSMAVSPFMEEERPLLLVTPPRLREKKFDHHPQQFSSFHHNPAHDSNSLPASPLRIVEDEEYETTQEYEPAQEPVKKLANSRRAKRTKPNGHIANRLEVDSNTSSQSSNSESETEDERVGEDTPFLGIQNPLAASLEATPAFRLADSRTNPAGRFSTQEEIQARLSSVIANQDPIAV
# [7] = system: Neuregulin-1 EGF-like domain; test: binders of neuregulin-1 EGF-like domain, primary screen, biochemical, small-molecule microarray, 635 nm fluorescence (AID 1081); settings: small-molecule microarray binding, higher = more signal;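 note: binding of the protein to compounds printed on small-molecule microarray slides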
# [8] = FRG1 promoter luciferase signal modulators, primary screen, FRG1 inhibition for FSHD, cell-based, C2C12 myotubes, firefly/Renilla luciferase, luminescence (AID 1084); settings: higher = more signal, called active from +8 up or from −8 down
# [9] = binders of probe aFST on microarray, primary screen, stem cell growth factor project, biochemical, small-molecule microarray, fluorescence 635/667 (AID 1086); settings: higher = more signal;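 note: score merges 667 nm fluorescence with signal-to-noise of each printed compound spot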
# [10] = binders of probe aHhip on microarray, primary screen, stem cell growth factor project, biochemical, small-molecule microarray, fluorescence 635/667 (AID 1087); settings: higher = more signal;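 note: score merges spot fluorescence at 667nm with spot signal to noise ratio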
SMILES,composite z-score [1],composite z-score [2],composite z-score [3],composite z-score [4],composite z-score [5],composite z-score [6],composite z-score [7],z-score [8],composite z-score [9],composite z-score [10]
COCCOC(=O)N1C(=O)[C@@]2(c3cc(C#CCNC(N)=O)ccc31)[C@H](c1ccc(OCCO)cc1)N1[C@H](c3ccccc3)[C@H](c3ccccc3)OC(=O)[C@H]1[C@@H]2C(N)=O,0.423,0.278,0.0541,0.913,1.49,0.897,0.809,0.47 (inactive),0.715,0.351
O=C1C[C@@](C(=O)NCc2ccccc2)(c2ccc([N+](=O)[O-])cc2)[C@@H](c2ccc(CO)cc2I)N1CC12CC3CC(CC(C3)C1)C2,-0.262,0.656,-0.0412,0.831,1.2,0.656,1.15,-1.32 (inactive),0.572,0.261
CN(C)CCCCNC(=O)[C@H]1C[C@H]2C(=O)N[C@@H](CCCC[N+](C)(C)C)C(=O)N2[C@H]1c1ccc(O)cc1,-0.334,0.755,-0.136,-0.556,-0.661,-0.506,0.942,3.25 (inactive),-0.31,-0.132
[N-]=[N+]=Nc1ccccc1C[C@@]1(C(=O)O)N=C(c2ccc(OCCCO)cc2)O[C@@H]1c1ccccc1N=[N+]=[N-],0.943,0.211,0.0171,0.325,1.37,1.95,1.21,-0.22 (inactive),1.36,-0.283
C=C(C)[C@@H]1CC=C(C(O)C2C=CC3C(=O)N(c4ccccc4)C(=O)C3N2Nc2ccc(C#N)cc2)CC1 (stereo not given in full),-0.266,-0.278,0.169,0.783,1.65,1.81,1.33,-1.74 (inactive),1.53,-0.112
COCCCNC(=O)[C@@]1(c2ccc([N+](=O)[O-])cc2)CC(=O)N(CC23CC4CC(CC(C4)C2)C3)[C@@H]1c1ccc(CO)cc1I,0.456,-0.243,-0.034,0.246,0.218,1.13,1.3,-2.2 (inactive),0.15,-0.236
COc1cc2c(cc1O)C(c1ccc(CN3CCCC3)cc1)N(C)CC2 (stereo not given),-1.13,-0.77,-0.148,0.0711,-0.101,2.19,1.07,-0.426 (inactive),-0.382,-0.81
CCCCCN1CC=CC23O[C@@H]4C=CCOC(=O)[C@@H]4[C@H]2C(=O)N(CCO)[C@@H]3C1=O (stereo not given in full),0.388,0.483,-0.177,0.162,-1.27,1.6,1.48,-0.0097 (inactive),-0.455,-0.199
COc1cc(NN2C(C(O)c3cc(OC)c(OC)c(OC)c3)C=CC3C(=O)N(c4ccccc4)C(=O)C32)cc(OC)c1OC (stereo not given),0.457,0.512,0.432,1.09,1.57,1.79,1.38,0.997 (inactive),0.669,-0.0631
CN1C(=O)[C@@]2(Cc3ccccc3)N=C(c3ccc(OCCCO)cc3)O[C@H]2c2ccccc21,0.331,0.295,0.0175,0.261,0.921,0.501,1.21,-2.02 (inactive),0.511,-0.156
CO[C@H]1O[C@H](CO)[C@@H](OC(=O)CCc2ccccc2)[C@H](OC(=O)c2cc3ccccc3[nH]2)[C@H]1OC(=O)c1cc2ccccc2[nH]1,-0.262,0.489,-0.0321,0.72,1.15,1.21,1.02,-0.3 (inactive),0.29,0.0596
C=C(C(=O)CC[C@H](OC(=O)c1ccccc1-c1ccccc1C(=O)O)c1ccccc1OCCO)C(C)C,-0.148,0.724,-0.163,0.782,0.393,0.61,1.18,-1.38 (inactive),0.117,-0.0994
NC(=O)[C@H]1[C@@H]2C(=O)O[C@@H](c3ccccc3)[C@@H](c3ccccc3)N2[C@@H](c2ccc(O)cc2)[C@]12C(=O)Nc1ccccc12,0.339,-1.11,-0.128,-0.171,-1.37,1.81,0.653,-0.977 (inactive),-0.442,-0.137
Cc1cccc([C@H]2C[C@H]3C(I)=C[C@@H]2C(=O)[C@]32CO2)c1,0.165,0.0974,-0.128,-0.152,-0.714,-0.507,-0.38,2.56 (inactive),-0.0256,-0.236
CC(=O)n1cc(C(O)C2C=CC3C(=O)N(c4ccccc4)C(=O)C3N2Nc2ccc(C(C)C)cc2)c2ccccc21 (stereo not given),0.657,0.249,0.125,0.899,1.55,1.95,1.15,-0.833 (inactive),1.07,-0.0645
O=C1C[C@@](C(=O)NCC(F)(F)F)(c2ccc([N+](=O)[O-])cc2)[C@@H](c2ccc(CO)cc2)N1CC12CC3CC(CC(C3)C1)C2,0.213,0.244,0.134,1.15,1.19,0.812,1.32,-2.42 (inactive),0.724,0.914
CN(C)C(=O)[C@@]1(CCC(=O)OC(C)(C)C)N=C(c2ccc(OCCCO)cc2)O[C@H]1c1ccccc1CN=[N+]=[N-],-0.0162,1.01,0.0408,0.39,1.06,1.92,1.28,-0.119 (inactive),0.717,0.0373
CC1(C)C(=O)C(c2ccccc2)=C2CN3C(=O)N(CCc4ccccc4)C(=O)C3(Cc3ccc(F)cc3)C=C21 (stereo not given),0.817,-0.339,0.248,0.173,1.47,0.536,0.631,0.927 (inactive),1.58,0.0818
O=C(CS)NCCCCCNC(=O)[C@@H]1C[C@@H]2C(=O)N[C@@H](Cc3ccccc3)C(=O)N2[C@@H]1c1cccc(OCCO)c1,-0.0315,0.692,-0.01,0.325,0.0566,1.43,1.39,0.057 (inactive),0.0454,-0.277
COCCOC(=O)N1C(=O)[C@@]2(c3cc(C#CCNC(N)=O)ccc31)[C@H](c1ccc(O)cc1)N1[C@H](c3ccccc3)[C@H](c3ccccc3)OC(=O)[C@H]1[C@@H]2C(=O)N1CCN(c2ncccn2)CC1,-0.487,0.594,0.0762,0.661,0.629,1.19,1.1,-0.523 (inactive),0.34,-0.218
CC(C)C[C@@H]1NC(=O)[C@@H]2C[C@H](C(=O)NCCCCCC[N+](C)(C)C)[C@H](c3cccc(OCCO)c3)N2C1=O,0.222,0.0263,-0.145,-0.289,0.114,1.06,1.18,2.84 (inactive),-0.304,-0.126
CCOC(=O)C1=C[C@@H](c2ccccc2)N(S(=O)(=O)c2ccc(C)cc2)[C@H]1c1ccccc1,0.119,-0.137,-0.0659,0.21,0.917,0.442,0.296,-0.401 (inactive),0.171,-0.0994
COCC1=C2[C@@H](CCc3ccccc3)OB(O)C[C@@H]2[C@@H]2C(=O)N(C)C(=O)[C@@H]2C1,-0.136,0.0288,-0.164,0.511,0.21,-0.295,0.843,-3.25 (inactive),-0.0464,-0.0618
C=CC1c2cc(O)c(OC)cc2CCN1Cc1ccc([N+](=O)[O-])o1 (stereo not given),0.29,0.381,-0.0156,0.673,1.12,1.64,1.09,-0.0303 (inactive),0.457,0.245
CC(C)CNC(=O)[C@@]1(c2ccc([N+](=O)[O-])cc2)CC(=O)N(C2CCCCC2)[C@@H]1c1ccc(CO)cc1,0.574,0.219,0.0353,-0.0872,0.554,0.452,1.26,-0.639 (inactive),0.859,-0.132
O=c1cccc(-c2ccc(F)cc2)o1,-0.227,-0.0321,-0.0455,0.255,0.607,-0.219,1.08,0.855 (inactive),0.552,0.643
O=C(N1CCOCC1)[C@@]1(CCS(=O)(=O)c2ccccc2)N=C(c2ccc(OCCCO)cc2)O[C@H]1c1ccccc1,0.448,1.06,0.0671,0.515,1.45,2.31,1.37,0.419 (inactive),1.37,-0.191
COc1ccc([Si](C)(C)[C@H]2[C@H](CCO)O[C@@]3(C(=O)N(Cc4ccccc4)c4ccc(N5C(=O)c6ccccc6Oc6ccccc65)cc43)[C@@H]2C)cc1,0.342,-0.393,-0.0591,0.606,-0.0653,0.777,0.79,-1.55 (inactive),-0.0173,-0.169
O=C1OCC=C[C@H]2OC34C=CCN(c5ccc6ccccc6c5)C(=O)[C@H]3N(CCCCCO)C(=O)[C@@H]4[C@@H]12 (stereo not given in full),1.43,-0.964,-0.0407,-0.61,-0.994,2.26,1.39,-0.139 (inactive),-0.356,-0.338
COc1ccc([Si](C)(C)[C@@H]2[C@@H](CC(=O)N3Cc4ccccc4C[C@H]3CO)O[C@]3(C(=O)N(c4ccccc4)c4ccccc43)[C@H]2C)cc1,0.485,1.02,0.411,0.934,0.627,2.35,1.16,-3.5 (inactive),1.43,0.433
